# KinaseGlo FLuc: counter-screen: inhibitors of Kinase-Glo firefly luciferase | Q27757 | Kinase-Glo luciferase, ATP luminescence, 8 min | Potency, µM (top dose mostly 38.3 µM), inactives show top-dose activity change, negative = inhibition, most hits filed as inhibitors | actives 0.28% (n = 200,000); also: % is scaled to controls: 0 for no effect and ±100 for the full control effect; nearly all actives have a fitted effect of over 60% in size
#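 Light output from Kinase-Glo luciferase with luciferin and 10 uM ATP in 50 mM imidazole pH 7.2, KCl, MgCl2, Tween 20, BSA; compound pin-delivered, 8-min ambient incubation, then luminescence read.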
# Rab9 promoter act: Rab9 promoter activation; Huh7 Rab9 promoter-luciferase reporter, luminescence, 24 h; Potency, µM (series often up to 9.22 µM), inactives show at the highest dose activation, negative = inhibition, actives largely listed as activators; actives 2.8% (n = 320,000); AID 485297; also: % of control where 0% means no effect; nearly all actives have a fitted effect of over 60% in size
#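 Huh7 cells stably carrying Rab9 promoter–luciferase reporter, plated 1500 cells/well, compound added after 2 h and incubated 24 h at 37 °C; luciferase luminescence then read after 10 min with detection reagent.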
# ELG1 genotoxic: inducers of genotoxicity in HEK293T ELG1-luciferase cells | Potency, µM (series often up to 46 µM), for the others: at the top dose activity change, positive = activation, usual class: activators | AID 504466 | actives 1.3% (n = 330,000) | HEK293T ELG1-luciferase reporter, luminescence, 16 h; also: % of control where 0% means no effect; nearly all actives have a fitted effect of over 60% in size
#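 Genotoxic stress is detected as increased luminescence from luciferase-tagged ELG1 in HEK293T cells, measured with ONE-Glo after a 16 hr treatment at 37 °C.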
# SMN2 splice enh: SMN2 splice variant enhancement | HEK293 SMN2-luciferase splicing reporter, luminescence, 30-36 h | Potency, µM (doses to about 46.1 µM), inactives show at the highest dose activity change, positive = activation, most hits filed as activators | actives 2.8% (n = 210,000) | AID 1458; also: % of control where 0% means no effect; nearly all actives have a fitted effect of over 55% in size
#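 HEK293 cells carry an SMN2 […]–luciferase reporter in which exon 7 inclusion puts luciferase in frame. Cells were plated 10-12 h before compound addition, then incubated 30-36 h at 37C. ONE-Glo luminescence was read; sodium butyrate at 4.5 mM final served as control.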
# FLuc modulator: firefly luciferase modulation, counter-screen for miR-21 project. purified FLuc, Km substrates, luminescence inhibition. P08659. actives 6.9% (n = 360,000). Potency, µM (highest dose often 57.5 µM), without a hit: at the top dose activity change, negative = inhibition, actives largely listed as inhibitors;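 also: plate controls were vehicle for no effect and reference inhibitor for full effect; nearly all actives have a fitted effect of over 55% in size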
# Target sequence (P08659 whole entry, looked up): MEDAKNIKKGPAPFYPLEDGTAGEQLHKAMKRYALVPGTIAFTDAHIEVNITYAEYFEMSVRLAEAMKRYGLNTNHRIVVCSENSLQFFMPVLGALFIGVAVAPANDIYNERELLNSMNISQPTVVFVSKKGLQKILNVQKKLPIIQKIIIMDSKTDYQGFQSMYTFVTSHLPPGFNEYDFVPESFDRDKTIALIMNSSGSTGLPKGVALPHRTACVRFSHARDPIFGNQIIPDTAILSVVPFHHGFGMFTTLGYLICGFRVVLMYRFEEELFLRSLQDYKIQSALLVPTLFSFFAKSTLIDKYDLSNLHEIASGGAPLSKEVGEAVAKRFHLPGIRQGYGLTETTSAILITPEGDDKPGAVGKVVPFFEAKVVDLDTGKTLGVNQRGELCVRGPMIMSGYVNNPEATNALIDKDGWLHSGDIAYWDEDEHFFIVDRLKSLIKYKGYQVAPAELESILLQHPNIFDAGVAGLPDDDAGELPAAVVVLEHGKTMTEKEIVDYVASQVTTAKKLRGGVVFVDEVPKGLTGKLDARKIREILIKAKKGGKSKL
#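 Purified P. pyralis luciferase, 10 nM final, with Km-level 10 uM D-luciferin and 10 uM ATP in 50 mM Tris acetate pH 7.5, 10 mM Mg acetate, 0.01% Tween-20, 0.05% BSA; 6-point qHTS titration about 60 µM downward; luminescence read.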
# NPC1 promoter act: NPC1 promoter activation. Potency, µM (doses to about 9.22 µM), for inactives: at the top dose activation, most hits filed as activators. actives 2.4% (n = 320,000). AID 485313. Huh7 NPC1 promoter luciferase reporter, 24 h; also: % of control where 0% means no effect; nearly all actives have a fitted effect of over 60% in size
#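 Readout is luciferase luminescence, reflecting NPC1 promoter activation in stably transfected Huh7 cells after 24 h compound exposure at 37 °C in reduced-serum medium with 10% FBS.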
# Active calls of the source: *; ? = inconclusive; / = not tested or not shown; [ ] = remark or other dose. An excerpt weighted towards active compounds, which were near 7.4% of everything screened. Calls follow the shape of the dose curve; as a rule, active = well fitted curve in the direction sought with a large enough effect; inconclusive = small, poorly fitted or top-dose-only effect, or another doubt; inactive = no such curve, though single readings can be large; an effect the other way counts as inactive or inconclusive. Potency is read from the fitted curve at half-maximal effect.
SMILES,KinaseGlo FLuc,Rab9 promoter act,ELG1 genotoxic,SMN2 splice enh,FLuc modulator,NPC1 promoter act
Cc1ccc(C(=O)OCC(=O)c2ccc(CC(=O)N3CCOCC3)s2)cc1C,/,-4%,1%,/,24µM*,2%
O=C(OCC(=O)N1CCCC1)c1ccccc1OCc1ccccc1,-2%,10%,?,13µM*,17µM*,0%
FC(F)(F)c1cnc(-c2cnc(-c3ccccn3)nc2)c(Cl)c1,-19%,0.71µM*,2%,11µM*,11µM*,?
COc1ccc(NC(=O)c2ccc(OCC3CCCO3)cc2)cc1Cl (stereo not given),/,?,7%,/,2.4µM*,?
O=C(Nc1cccc(Cl)c1Cl)c1cc(S(=O)(=O)N2CCC3(CC2)OCCO3)ccc1F,/,/,/,/,-2%,/
COc1ccc(C2=C(N)c3ccccc3C2=O)cc1,?,4.5µM*,13µM*,?,11µM*,4.5µM*
Oc1ccc(-c2nc(-c3ccccc3)c(-c3ccc(Br)cc3)[nH]2)cc1,/,/,/,4%,-15%,/
Nc1ccc(C(=O)N/N=C/c2c[nH]c3ccccc23)cc1,/,3%,6%,/,13µM*,6%
Cc1ccc(C=Nc2cc([N+](=O)[O-])ccc2C)s1,1%,0%,1%,13%,0%,5%
COc1ccc(/C=C2\CCC(C3CCCC3)C2=O)cc1Cn1cccn1 (stereo not given),0%,-4%,12%,-23%,?,-1%
COc1ccc(NC(=O)C/C(C)=N/NC(=O)c2ccco2)c([N+](=O)[O-])c1,/,-2%,-15%,/,-3%,0%
O=C(Nc1ccccc1)N1CCc2ccccc2C1,-13%,4µM*,15%,14µM*,21µM*,?
CCCN1C=CC(=C/C=C(\C#N)C(=O)OCC)C=C1,0%,4µM*,?,14µM*,6µM*,4µM*
O=C(CCC(=O)N1CC2CCCN2c2ccccc21)NCc1cccc(Cl)c1 (stereo not given),/,/,/,/,-18%,/
Cc1nn(-c2ccccc2)c2nc(C3CC3)cc(C(=O)Nc3cccc(F)c3)c12,/,/,/,/,2%,/
CCOC(=O)CC(NC(=O)c1cc2cc(Cl)ccc2oc1=O)c1ccc(C)cc1 (stereo not given),/,/,/,3%,-5%,/
N/C(=N\OC(=O)c1ccccc1)c1ccn[nH]1,/,3.5µM*,10µM*,/,6.7µM*,2.2µM*
COc1ccc(-c2nnc(SC(C)C(=O)Nc3cccc(Cl)c3)o2)cc1 (stereo not given),-5%,4µM*,21µM*,16µM*,-18%,?
COc1ccc(C(=O)CCC(=O)O)cc1,2%,-8%,6%,-14%,4%,1%
COc1cccc(CN2C(=O)N(c3ccc(C)cc3)C(=O)C2CC(=O)Nc2cc(OC)cc(OC)c2)c1 (stereo not given),/,/,/,/,-3%,/
Clc1nssc1=Nc1ccc(Br)cc1,-2%,-2%,-6%,-12%,24µM*,4%
c1ccc2[nH]c(CSc3nccs3)nc2c1,-5%,14%,9%,?,?,14%
Cc1ccc2c(c1)c(=O)c(C(=O)c1ccc3c(c1)OCO3)cn2Cc1ccc(Cl)cc1,/,/,/,3%,-5%,/
CCn1c(C)cc(C(=O)CSc2nnnn2C2CCCC2)c1C,/,0.71µM*,?,/,1.9µM*,0.71µM*
O=Cc1cccc(OC(=O)/C=C/c2ccco2)c1,/,13%,?,/,27µM*,?
SMILES,KinaseGlo FLuc,Rab9 promoter act,ELG1 genotoxic,SMN2 splice enh,FLuc modulator,NPC1 promoter act
CCC(=O)NCCc1nc2cc(NC(=O)Nc3ccccc3)ccc2n1C,/,1.6µM*,?,/,5.4µM*,1.1µM*
COc1ccc(/C(N)=N/OC(=O)c2ccco2)cc1,-26%,0.35µM*,0.46µM*,6.3µM*,0.95µM*,0.5µM*
COc1ccc(OCC(=O)c2c(O)c3ccccc3oc2=O)cc1,1%,2%,9%,/,17µM*,0%
Nc1nc(-c2ccc(Cl)cc2)nnc1-c1ccc(Br)cc1,-3%,1.1µM*,?,/,?,1.8µM*
O=C(Nc1ccc(N2CCCCC2)cc1)c1cccnc1Cl,-5%,?,21µM*,-6%,?,22%
COC(=O)c1ccc(-c2sc3nc(N4CCOCC4)c4c(c3c2N)CC(C)(C)OC4)o1,3%,0%,1%,32µM*,-2%,1%
O=C(Nc1cccc2ccccc12)C(=O)C1C(=O)Nc2ccccc21 (stereo not given),/,-4%,-4%,/,?,?
c1ccc(CNc2ncnc3c2cnn3Cc2ccccc2)cc1,3%,-7%,1%,11µM*,6%,-23%
CCC(=O)Nc1ccc2c(c1)ncn2C,-4%,-4%,0%,8%,-2%,-2%
CCOc1ccccc1NC(=O)C(C)Sc1nc2c(c(=O)[nH]1)CCCC2 (stereo not given),/,/,/,/,-2%,/
CC(CNC(=O)Cn1ccc2cc(S(=O)(=O)N3CCCCC3)ccc21)c1ccccc1 (stereo not given),/,/,/,/,-15%,/
Nc1[nH]c(N=NC(=O)c2ccccc2)c2ccccc12,-21%,1.1µM*,?,2.8µM*,4.8µM*,1.8µM*
Cc1ccc(-n2cc(CNCCc3cscn3)c(-c3ccc(F)cc3)n2)cc1,1%,8%,0%,/,11µM*,-2%
CCOC(=O)CNC(=O)c1ccc(SCC)cc1,/,?,?,/,19µM*,?
O=C(/C=C/c1ccccc1)Nc1ccc(Br)cn1,1%,1.4µM*,?,11µM*,?,3%
CC(=O)Cn1ncc(Br)c(Br)c1=O,-3%,-43%,-21%,-108%,8%,-41%
O=C(N/N=C/c1ccccc1O)c1cccc2ccccc12,/,-39%,24%,/,?,-34%
CN(C)CCSCCO,-2%[7.66 µM],/,/,-8%[9.22 µM],/,/
NCCOC[C@H](N)C(=O)O,-2%[7.66 µM],/,/,-5%[9.22 µM],/,/
CCOC(=O)Cn1nc(-c2ccccc2)c2cnc3ccc(OCC)cc3c21,/,/,/,-3%,-8%,/
CC1=C(C(=O)Nc2ccccc2)C(c2ccncc2)n2nc(SCc3ccccc3F)nc2N1 (stereo not given),/,/,/,22%,2%,/
CCOc1ccc(C(=O)NCCc2ccccc2)cc1,-11%,0.32µM*,0.58µM*,3.5µM*,1.1µM*,0.4µM*
CCCOc1ccc(CNC(=O)CCCn2nc(C)c3sc4ccccc4c3c2=O)cc1,/,/,/,/,7.6µM*,/
